Assay outcomes from PubChem BioAssay.
A selection: hits, their analogues and other compounds. The true share with any hit is near 10%.
G9a inh – qHTS Assay for Inhibitors of Histone Lysine Methyltransferase G9a | Histone-lysine N-methyltransferase EHMT2 (Homo sapiens), Q96KQ7 | G9a H3K9 monomethylation, AlphaScreen, 2 h | Potency, µM (highest dose often 102 µM), for inactives: at the highest dose activity, negative = inhibition, hits mostly inhibitors | 350,000 tested, 8.8% active; also: potency is read from the fitted curve at half-maximal effect; % is scaled to controls: 0 for no effect and ±100 for the full control effect; nearly all actives have a fitted effect of over 75% in size
Target sequence (Q96KQ7 913-1193 limits assumed): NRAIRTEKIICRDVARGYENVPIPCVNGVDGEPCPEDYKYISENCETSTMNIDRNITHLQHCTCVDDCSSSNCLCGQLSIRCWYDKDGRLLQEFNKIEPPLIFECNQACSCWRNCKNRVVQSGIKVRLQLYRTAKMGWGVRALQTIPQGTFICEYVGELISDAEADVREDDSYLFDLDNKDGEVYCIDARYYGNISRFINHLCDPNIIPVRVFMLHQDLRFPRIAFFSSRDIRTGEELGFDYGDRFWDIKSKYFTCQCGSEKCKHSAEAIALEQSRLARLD
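Chemiluminescent proximity detection of H3K9 monomethylation, read after 10 min bead incubation in the dark. Reaction: 20 nM G9a, 500 nM biotin-H3K9 peptide, 20 uM SAM cofactor, 2 h, room temperature, following 15 min enzyme-compound preincubation.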
CtBP-E1A blk – qHTS Assay for Inhibitors of the CtBP/E1A Interaction; CtBP / adenovirus E1A interaction (AlphaScreen); AlphaScreen GST-E1A/His-CtBP binding, 1536-well; stronger effect = lower value; activity change, % (no concentration beside the values); 340,000 tested, 0.49% active; AID 651724, 2012; in the data active = activity change below about -65%; inconclusive = mostly about -30% to -63%; also: % is scaled to controls: 0 for no effect and ±100 for the full control effect
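Steps: dispense buffer (Tris pH 8.0, NaCl 300 mM, TCEP 1 mM, BSA, Tween 20); add 5X protein mix (GST-E1A, His-CtBP, 125 nM each); pin 23 nL compound; 2 h at 37 °C, dark; add 5X beads (50 ug/mL); 1 h; read.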
HP1b chromo inh – HTS for Inhibitors of HP1-beta Chromodomain Interactions with Methylated Histone Tails; AlphaScreen HP1-beta / biotin-H3K9me3 peptide binding; Potency, µM (highest dose often 114 µM), for inactives: top-dose activity change, negative = inhibition, usual class: inhibitors; 390,000 tested, 0.56% active; AID 540317, 2011; also: potency is read from the fitted curve at half-maximal effect; nearly all actives have a fitted effect of over 70% in size
Target sequence (P83916 whole entry, looked up): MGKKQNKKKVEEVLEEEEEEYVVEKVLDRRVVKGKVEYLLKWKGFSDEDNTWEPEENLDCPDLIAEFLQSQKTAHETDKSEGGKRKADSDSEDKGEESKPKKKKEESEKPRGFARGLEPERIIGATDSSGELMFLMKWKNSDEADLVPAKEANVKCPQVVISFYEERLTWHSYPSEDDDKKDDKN
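AlphaScreen: HP1-beta (50 nM) preformed 30 min with biotin-H3(1-18)K9me3 peptide (50 nM) in PBS pH 7.4, 0.01% Tween-20. Compound added for 30 min at RT, then streptavidin donor/nickel chelate acceptor beads (10 ug/mL) for 30 min.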
BAZ2B inh – qHTS Assay for Inhibitors of BAZ2B; 360,000 tested, 4.4% active; AID 504333, 2011; Bromodomain adjacent to zinc finger domain protein 2B (Homo sapiens), Q9UIF8; AlphaScreen BAZ2B-H3K14Ac peptide displacement; Potency, µM (titrated, usually from 114 µM), without a hit: at the highest dose activity change, negative = inhibition, usual class: inhibitors; also: potency is read from the fitted curve at half-maximal effect; % is scaled to controls: 0 for no effect and ±100 for the full control effect; nearly all actives have a fitted effect of over 60% in size
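AlphaScreen luminescence quantifies BAZ2B engagement of H3K14Ac peptide; the protein and biotinylated peptide are both at 50 nM final, buffer PBS pH 7.4 with 0.01% Tween-20, all steps at room temperature.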
JMJD2A Tudor inh – qHTS Assay for Inhibitors of JMJD2A-Tudor Domain; AlphaScreen JMJD2A-Tudor / H3K4me3 peptide binding; Lysine-specific demethylase 4A (Homo sapiens), O75164; 390,000 tested, 4.4% active; Potency, µM (doses to about 114 µM), for the others: top-dose activity change, negative = inhibition, hits mostly inhibitors; AID 504339, 2011; also: potency is read from the fitted curve at half-maximal effect; % is scaled to controls: 0 for no effect and ±100 for the full control effect; nearly all actives have a fitted effect of over 50% in size
Six1-Eya2 inh – qHTS Assay for Inhibitors of the Six1/Eya2 Interaction | AID 651725, 2012 | 360,000 tested, 0.56% active | Homeobox protein SIX1 (Homo sapiens) + Protein phosphatase EYA2 (Homo sapiens), … | AlphaScreen GST-Six1/His-Eya2 binding, biochemical; stronger effect = lower value | activity change, % (concentration not given with the values); in the data active = activity change below about -65%; inconclusive = mostly about -30% to -63%; also: % is scaled to controls: 0 for no effect and ±100 for the full control effect
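AlphaScreen with GST-Six1 and His-Eya2 (5X mix: 250 nM and 500 nM), glutathione donor and nickel acceptor beads; buffer 50 mM Tris pH 8.0, 300 mM NaCl, 1 mM TCEP; 1 h at 37 C in the dark.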
Numbers without * were called inactive; [ ] = remark or other dose. Unless noted, calls follow the shape of the dose curve; as a rule, active = well fitted inhibition curve with a large enough effect; inconclusive = small, poorly fitted or top-dose-only effect; inactive = no such curve, though single readings can be large or run the other way.

`NC(=O)c1ccsc1NC(=O)COC(=O)c1ccccn1` gave G9a inh -6%[59 µM], CtBP-E1A blk inconclusive, HP1b chromo inh 10%, BAZ2B inh inconclusive, JMJD2A Tudor inh -32% and Six1-Eya2 inh inconclusive.
For Cc1c(C(=O)O)cccc1-c1ccc(/C=C2\SC(=O)NC2=O)o1 the results were HP1b chromo inh 17%, BAZ2B inh -7%, JMJD2A Tudor inh -28% and Six1-Eya2 inh -2.
CN(C)CCCNc1ncnc2sc(-c3ccccc3)cc12 was read as G9a inh inconclusive, HP1b chromo inh inconclusive, BAZ2B inh 56µM*, JMJD2A Tudor inh 5.6µM* and Six1-Eya2 inh 2.
O=C(Nc1ccc2c(c1)CCCN2C(=O)c1cccs1)c1ccc(F)c(F)c1 was read as G9a inh -23%[59 µM], HP1b chromo inh 36%, BAZ2B inh -19% and JMJD2A Tudor inh -5%.
Screening O=C1c2ccccc2C(=O)N1c1cccc2cnccc12 returned JMJD2A Tudor inh -4%.
COc1cccc(NC(=S)NCCc2ccccn2)c1 was read as G9a inh 28µM*, HP1b chromo inh 21%, BAZ2B inh 56µM*, JMJD2A Tudor inh -14% and Six1-Eya2 inh -1.
Screening Cc1nc(Nc2ccccc2F)c2oc3ccccc3c2n1 returned G9a inh 32µM*, CtBP-E1A blk 4, HP1b chromo inh 23%, BAZ2B inh -36%, JMJD2A Tudor inh 5% and Six1-Eya2 inh 2.
For Cc1ccc(NC2=C(Cl)C(=O)OC2NC(=O)c2ccccc2)cc1 (stereo not drawn) the results were G9a inh 26%[59 µM], CtBP-E1A blk 3, HP1b chromo inh 15%, BAZ2B inh -5%, JMJD2A Tudor inh -8%[57.1 µM] and Six1-Eya2 inh -2.
Screening COc1ccc(N2CCN(C(=O)c3ccc4c(c3)CCN4S(=O)(=O)c3ccccc3)CC2)cc1 returned G9a inh 28µM*, HP1b chromo inh 32%, BAZ2B inh 20µM*, JMJD2A Tudor inh inconclusive and Six1-Eya2 inh inconclusive.
`CS(=O)(=O)c1ccccc1-c1nnc(NC(=O)c2ccc3ncsc3c2)o1` gave G9a inh -14%[2.33 µM], CtBP-E1A blk -23, HP1b chromo inh 61%, BAZ2B inh 50µM*, JMJD2A Tudor inh 56µM* and Six1-Eya2 inh -19.
Screening C=CCSc1nccc(=O)[nH]1 returned G9a inh 18%[59 µM], CtBP-E1A blk 10, HP1b chromo inh 22%, BAZ2B inh 6%, JMJD2A Tudor inh 50µM* and Six1-Eya2 inh inconclusive.
Oc1c(Br)cc(CNC2CCCCC2)cc1Br was read as CtBP-E1A blk 0, HP1b chromo inh inconclusive, JMJD2A Tudor inh -34% and Six1-Eya2 inh 2.
`Cc1c(C(C)(C)C)c(C=S)n2ccccc12` gave G9a inh 4µM*, CtBP-E1A blk 6, HP1b chromo inh inconclusive, BAZ2B inh -38%, JMJD2A Tudor inh 50µM* and Six1-Eya2 inh -10.
O=C(O)c1ccccc1C(=O)Nc1ccccc1NC(=O)c1ccccc1C(=O)O was read as CtBP-E1A blk 5, HP1b chromo inh 42%, JMJD2A Tudor inh 10% and Six1-Eya2 inh -1.
O=C(NCN1CCc2ccccc2C1)c1cnccn1 was read as G9a inh 22%[59 µM], CtBP-E1A blk -10, HP1b chromo inh 10%, BAZ2B inh 15%, JMJD2A Tudor inh 6.3µM* and Six1-Eya2 inh 3.
CCCC(=O)Nc1sc2c(c1C(=O)OC)C(C(=O)OC)CC2 (stereo not drawn) was read as G9a inh -3%[59 µM], CtBP-E1A blk 4, HP1b chromo inh 11%, BAZ2B inh 9%, JMJD2A Tudor inh -11% and Six1-Eya2 inh 4.
For Nc1nonc1-n1nnc(C(=O)N/N=C/c2cc(Br)cs2)c1-c1ccccc1 the results were G9a inh -8%, CtBP-E1A blk 0, HP1b chromo inh 46%, BAZ2B inh 1%, JMJD2A Tudor inh -16% and Six1-Eya2 inh 16.
`Cc1ccc(S(=O)(=O)Nc2cc(C(C(=O)OC(C)C)C(=O)C(F)(F)F)c(O)c3ccccc23)c(C)c1` (stereo not drawn) gave G9a inh 40µM*, CtBP-E1A blk -21, HP1b chromo inh -11%, BAZ2B inh inconclusive, JMJD2A Tudor inh -29% and Six1-Eya2 inh -77*.
O=C(Cn1ncn2c(cc3ccccc32)c1=O)NCc1ccco1 was read as G9a inh inconclusive, CtBP-E1A blk 13, HP1b chromo inh 7%, BAZ2B inh 50µM*, JMJD2A Tudor inh inconclusive and Six1-Eya2 inh -13.
`COc1cc(CC2COC(c3ccc(O)c(OC)c3)C2COC(C)=O)ccc1O` (stereo not drawn) gave G9a inh inconclusive, CtBP-E1A blk -21, HP1b chromo inh inconclusive, BAZ2B inh 40µM*, JMJD2A Tudor inh 50µM* and Six1-Eya2 inh -18.
For COc1cc2c(cc1OC)C(C(=O)O)C(c1cc(Br)c(O)c(OC)c1)N(C)C2=O (stereo not drawn) the results were G9a inh 35µM*, CtBP-E1A blk -1, HP1b chromo inh 51%, BAZ2B inh -8%, JMJD2A Tudor inh 19% and Six1-Eya2 inh -1.
Screening CCN1C(=O)C2CCCCN2c2ccc(C(=O)NCCOC)cc21 (stereo not drawn) returned G9a inh 79µM*, HP1b chromo inh 51%, BAZ2B inh 0%, JMJD2A Tudor inh 0% and Six1-Eya2 inh -3.
`O=C1Nc2ccccc2C1=O` gave CtBP-E1A blk 1, HP1b chromo inh 1%, JMJD2A Tudor inh -13% and Six1-Eya2 inh 7.
`CN1C(=O)/C(=C/c2cc(C(C)(C)C)c(O)c(C(C)(C)C)c2)NC1=S` gave G9a inh 13µM*, CtBP-E1A blk -2, HP1b chromo inh 42%, BAZ2B inh 0%, JMJD2A Tudor inh 0% and Six1-Eya2 inh -1.
Cc1cc(-c2nc(C)c(C(=O)NN)s2)no1 was read as G9a inh 11%, CtBP-E1A blk -11, HP1b chromo inh 38%, BAZ2B inh -19%, JMJD2A Tudor inh -6% and Six1-Eya2 inh -1.
